Assay results: ChEMBL document CHEMBL1201862, “PubChem BioAssay data set” (2004)
The campaign covered roughly 57,000 sequences. About 2,300 (4%) were called active. Rule as the data show it: active = GI50 up to about 1.1 µM and inactive = higher. The list is a sample of the results. Entries with a potency or affinity are not part of this list.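 The compound was tested at five concentrations on cells cultured in 96-well plates, with a 48-hour exposure period. GI50 is the concentration that inhibits growth by half.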

test system: SK-MEL-28; experiment: NCI tumour cell line growth inhibition, 48 h

| Substance | GI50 [µM] |
| --- | --- |
| [Bis(aminomethyl)diethylsilane]tetrachloroplatinum(IV), CHEMBL2146203 | 1.72 |
| CISPLATIN, CHEMBL11359 | 4.43 |
| [Bis(aminomethyl)tetramethylenesilane]dichloropaltinum(II), CHEMBL2146205 | 20.3 |
| [Bis(aminomethyl)pentamethylenesilane]dichloropaltinum(II), CHEMBL2146202 | 3.85 |
| [Bis(aminomethyl)ethylmethylsilane]tetrachloroplatinum(IV), CHEMBL2146192 | 2.76 |
| [Bis(aminomethyl)pentamethylenesilane]tetrachloropaltinum(IV), CHEMBL2146204 | 1.23 |
| cis-Bis[[(trimethylsilyl)methyl]amino]tetrachloroplatinum(IV), CHEMBL2146191 | 2.86 |
| [Bis(aminomethyl)dimethylsilane]tetrachloroplatinum(IV), CHEMBL2146190 | 10.2 |
| [Bis(aminomethyl)tetramethylenesilane]tetrachloropaltinum(IV), CHEMBL2146189 | 2.85 |
| mu-(1,7-nanodiamine-N,N')bis-(cis-aminedichloroplatimum (II)), CHEMBL2146215 | 10.2 |
| [Bis(aminomethyl)dimethylsilane]dichloroplatinum (II), CHEMBL2146201 | 21.6 |
